This note sets out measurements from PubChem BioAssay (NCI).

The panel holds about 83,000 compounds, 20% with a hit somewhere; the sample as a whole holds those more often.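 The test compound was applied at a single concentration to cells in 96-well plates for 48 hours, and percent growth was recorded.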 A number with no mark means an inactive call. Active and inactive are the calls of the source. How the source made its calls: active means growth percent below 10; inactive means the rest.

The experiment deals with T-47D breast. Put plainly: NCI-60 one-dose screen, 48 h (100 = growth as untreated, 0 = no growth, -100 = all killed). Conditions: 10 µM unless noted.
Turning to `N#C/C(=C\c1ccc(-c2ccc(Cl)cc2)o1)C(=O)Nc1ncc(Cc2ccc(Br)cc2)s1`, the growth was 18.7%.

Consider `CC(O)c1cccc(/C(N)=N/C(N)=N/c2nc3ccccc3s2)c1` (centres undefined), for which the growth was 83.6%.

Turning to `O=C(CN1CCN(c2cc(=O)[nH]c3ccc(F)cc23)CC1)N(c1ccccc1)c1ccccc1`, the growth was 97.4%.

As to `Cn1c(SCC(=O)c2ccc(Br)cc2)nc2ccccc2c1=O`, the growth is 78.4%.

As for `NC(N)=NS(=O)(=O)c1ccc(N=Nc2c(N)nn(-c3ccc([N+](=O)[O-])cc3[N+](=O)[O-])c2N)cc1`, the growth was 104%.

For `Cc1cc2nc3c4cc(C#N)ccc4n(CCN(C)C)c3nc2cc1C`, the growth is 20.2%.

With `O=C(CCCCCCN1CC(=O)N2[C@@H](c3cccs3)c3[nH]c4ccccc4c3C[C@H]2C1=O)NO`, the growth is 42.7%.

Turning to `CC1=C(C)C(=O)C(Nc2ccc(C)c(C)c2)=C(Br)C1=O`, the growth was 41.6%.

Turning to `COc1cc(/C=C2/C(=O)Nc3ccc(Cl)cc32)ccc1OCc1ccc(Cl)cc1`, the growth was 80.5%.

`Cc1ccc2c(n1)C(=O)C(Cl)=C(Nc1ccc(C(C)C)cc1)C2=O`: the growth is -47% (active).

Turning to `CN1CCN(c2ccc(Nc3nc(NCCNS(=O)(=O)c4ccccc4)c4sccc4n3)cc2)CC1`, the growth is 86.3%.

On to `C=C(C)[C@@H]1CC[C@]2(COCCCNCCCN)CC[C@]3(C)[C@H](CC[C@@H]4[C@@]5(C)CC[C@H](O)C(C)(C)[C@@H]5CC[C@]43C)[C@@H]12`, for which the growth is -53.3% (active).

For `CN1CCN(Cc2ccc(NC(=O)c3cncc(C#Cc4cnc5ccc(OCC6COC6)nn45)c3)cc2C(F)(F)F)CC1`, the growth is -1.42% (active).

Take `CCN(CC)S(=O)(=O)c1ccc(-c2nc(C(Cl)Cl)nc3cc(-c4ccc(F)cc4)nn23)cc1`: the growth was 28%.

For the compound `COc1cccc(N2CCN(C3=C(Cl)C(=O)c4ncccc4C3=O)CC2)c1`, the growth was -48.1% (active).

`C#CCOc1cccc(-c2nc(N)nc(Nc3ccccc3SSc3ccccc3Nc3nc(N)nc(-c4cccc(OCC#C)c4)n3)n2)c1`: the growth was 40.5%.

For `O=C(CSc1nnc(-c2ccc(Cl)cc2)n1-c1ccccc1)Nc1ccc(Cl)cc1`, the growth was 30.9%.

Turning to `NC(=O)n1c(=O)n(-c2cccc(C(F)(F)F)c2)c(=O)c2cc(-c3ccc(F)cc3F)ccc21`, the growth is -14% (active).

For `C#CCOc1ccc(/C=N/Nc2nc(-c3ccc(OC)cc3)cs2)cc1`, the growth was 68.7%.

For `O=C(CSc1nnc(-c2ccc(Cl)cc2)n1-c1ccccc1)Nc1ccccc1Cl`, the growth is 45.7%.

Take `CCOC(=O)c1c(NC(=O)c2cccc(C(F)(F)F)c2)sc2c3c(ccc12)OCN(C)C3`: the growth was -38.2% (active).

Take `CN1CCN(Cc2ccc(NC(=O)c3cncc(C#Cc4cnc5ccc(OCCCS(C)(=O)=O)nn45)c3)cc2C(F)(F)F)CC1`: the growth is 16.2%.

Consider `CCOC(=O)c1c(NCC(=O)Nc2cccc([N+](=O)[O-])c2)sc(C(C)=O)c1C`, for which the growth is 34.6%.

Turning to `N#Cc1c(-c2cccs2)cc(-c2cnccn2)nc1SCC(=O)N/N=C/c1ccccc1`, the growth is 25.6%.

For the compound `CN1CCN(Cc2ccc(NC(=O)c3cncc(C#Cc4cnc5ccc(O[C@@H]6CCOC6)nn45)c3)cc2C(F)(F)F)CC1`, the growth is -29.2% (active).

As for `O=C(CCCCCCNC(=O)c1csc(Br)n1)NO`, the growth was 6.1% (active).

`O=C(NCCNc1cc(-c2cn(-c3ccccc3)nc2-c2cccc(O)c2)ccn1)Nc1cc(C(F)(F)F)cc(C(F)(F)F)c1`: the growth was 90.5%.

`COC(=O)c1ccc(NC2=C(Cl)C(=O)c3nc(C)ccc3C2=O)cc1`: the growth was 31.2%.

Consider `CCOP(=O)(OCC)OC[C@]12CCC(C)(C)C[C@H]1C1=CC[C@@H]3[C@@]4(C)CC[C@H](OP(=O)(OCC)OCC)C(C)(C)[C@@H]4CC[C@@]3(C)[C@]1(C)CC2`, for which the growth is 26.2%.

Regarding `C/C(=N/N)c1nnn(-c2ccc(Br)cc2)c1C`, the growth is 102%.

As to `O=C(N/N=C\c1ccc(F)cc1)c1ccc2nc(-c3ccc(Br)cc3)[nH]c2c1`, the growth was 75.6%.

Turning to `O=C1Nc2ccc(F)cc2/C1=C\C(=O)c1ccc(NS(=O)(=O)c2ccccc2)cc1`, the growth was 96.7%.

For the compound `CN1CCN(c2ccc(Nc3nc(NCCNS(=O)(=O)c4ccc5ccccc5c4)c4sccc4n3)cc2)CC1`, the growth is 55.2%.

As for `CCn1c2ccc(/C=N/N(C)S(=O)(=O)CCN(C)C)cc2c2cc(/C=N/N(C)S(=O)(=O)CCN(C)C)ccc21`, the growth is 88.6%.
